Source: PubChem BioAssay
Active and inactive are the calls of the source.

What was measured:
Albumin (Bos taurus) = Albumin (Bos taurus) (UniProt P02769); experiment: bovine serum albumin binders on microarray, profiling panel, artefact control for SMM control protein annotation, biochemical, small-molecule microarray, Alexa647 label, 635/667 nm fluorescence (AID 1118); conditions: BSA-A647 binding, fluorescence 635 nm, higher = more signal;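 also: score merges 667 nm emission intensity and signal-to-noise per printed compound spot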
[1] = small-molecule microarray binders of probe aXIP, primary screen, biochemical, NeuroSMM set, 635/667 nm fluorescence (AID 1119); conditions: higher = more signal, called active from +8 up or from −8 down;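 also: probe is the protein aXip251-270 applied at 1 µg/mL to compound-printed slides; binding of probe to printed compounds measured as 667 nm fluorescence plus signal to noise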
[2] = small-molecule binders of probe aNOTCH3, primary screen, biochemical, small-molecule microarray, 635/667 nm fluorescence (AID 1120); conditions: higher = more signal;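 also: probe is a biotin-tagged antibody raised against NOTCH3 rather than NOTCH3 protein; score merges spot fluorescence near 667 nm with spot signal to noise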
[3] = small-molecule binders of probe aNOTCH2, primary screen, biochemical, small-molecule microarray, 635/667 nm fluorescence (AID 1121); conditions: higher = more signal;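 also: score merges feature fluorescence read at 667 nm with its signal to noise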
[4] = biological target: Carbonic anhydrase 2 (Homo sapiens) (UniProt P00918); experiment: CAII small-molecule binders, profiling panel, biochemical, small-molecule microarray, Alexa647-labelled CAII (AID 1122); conditions: CAII-A647 binding fluorescence, higher = more signal
[5] = COS7 lysate on small-molecule microarray, probe aHis, 635 nm (AID 1123); conditions: COS7 cell lysate, fluorescence, higher = more signal;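 also: z-score combines 667nm fluorescence intensity with signal-to-noise per printed compound spot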
[6] = compound binding in COS7 lysate, probe aLAP1, primary screen, cell lysate, small-molecule microarray (AID 1124); conditions: probe aLAP1, fluorescence, higher = more signal;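 also: lysate comes from COS7 cells expressing LAP1 and is applied at 0.3 µg/mL; score merges spot fluorescence near 667 nm with signal-to-noise over triplicate slides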
Sam68 (KHDRBS1) = experiment: Sam68 small-molecule binders, primary screen, biochemical, small-molecule microarray, 635 nm fluorescence (AID 1125); conditions: small-molecule microarray binding, higher = more signal;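 also: score merges 667 nm channel intensity with signal to noise over triplicate slides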
[7] = test system: Chordin-like protein 2 (CHRDL2); experiment: CHRDL2 small-molecule binders, primary screen, biochemical, small-molecule microarray, 635 nm fluorescence (AID 1126); conditions: small-molecule microarray binding, fluorescence 635 nm; higher = more signal;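 also: printed compound slides probed with Chrdl2 protein at 4 µg/mL for 1 h at 4 C; score merges 667 nm emission intensity with signal to noise over three replicate slides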
[8] = biological target: Concanavalin-A (Canavalia ensiformis) (UniProt P02866); experiment: ConA small-molecule binders, primary screen, artefact control for SMM control protein annotation, biochemical, small-molecule microarray, Alexa647 label, 635 nm (AID 1127); conditions: ConA-A647 binding fluorescence, higher = more signal;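 also: z combines 667 nm emission intensity with signal-to-noise across three replicate slides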
[9] = anti-His antibody binders, primary screen, artefact control for SMM control protein annotation, biochemical, small-molecule microarray, 635 nm fluorescence (AID 1128); conditions: anti-His Alexa647 antibody binding, higher = more signal;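 also: score merges feature fluorescence with signal-to-noise for each printed compound spot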
[10] = test system: Human papillomavirus type 1a E7 protein (residues 1-88); experiment: HPV1a E7 small-molecule binders, primary screen, biochemical, small-molecule microarray, residues 1-88, 635 nm (AID 1129); conditions: small-molecule microarray binding, fluorescence 635 nm; higher = more signal
[11] = biological target: Focal adhesion kinase 1 (Homo sapiens) (UniProt Q05397); experiment: small-molecule microarray binders of FAK, primary screen, biochemical, 635/667 nm fluorescence, BSA, DTT (AID 1130); conditions: PTK2 binding, 635 nm fluorescence, higher = more signal;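 also: composite of spot emission at 667 nm and signal to noise over triplicate slides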
[12] = test system: Fibrinogen (Alexa647-labelled); experiment: fibrinogen binders on compound microarrays, profiling panel, artefact control for SMM control-protein annotation, biochemical, small-molecule microarray, 635/667 nm fluorescence (AID 1131); conditions: fibrinogen-A647 binding fluorescence, higher = more signal;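 also: z-score merges 667 nm fluorescence with per-spot signal-to-noise over triplicate slides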
[13] = biological target: Follistatin (Homo sapiens) (UniProt P19883); experiment: follistatin binders on small-molecule microarrays, primary screen, biochemical, small-molecule microarray, 635/667 nm fluorescence (AID 1132); conditions: FST binding, 635 nm fluorescence, higher = more signal
[14] = biological target: Fibroblast growth factor 2 (Homo sapiens) (UniProt P09038); experiment: FGF2 binders on small-molecule microarrays, primary screen, biochemical, small-molecule microarray, 635/667 nm fluorescence (AID 1133); conditions: small-molecule microarray binding, FGF2, fluorescence 635/667; higher = more signal
[15] = mitochondrial membrane potential change in A549 cells, profiling panel, cell-based, JC-1 fluorescence, basal, 24 h, 100 nL (AID 1138); conditions: higher = more signal;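 also: A549 lung adenocarcinoma cells under basal conditions with no added stimulus; test concentration not given here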
Lefty1 = Lefty1 binders on small-molecule microarrays, primary screen, biochemical, small-molecule microarray, 635/667 nm fluorescence (AID 1139); conditions: small-molecule microarray binding, fluorescence 635/667; higher = more signal
[16] = test system: wheat germ agglutinin (Triticum aestivum), Alexa647-labelled; experiment: wheat germ agglutinin binders on compound microarrays, profiling panel, artefact control for SMM control-protein annotation, biochemical, small-molecule microarray, 635/667 nm fluorescence (AID 1140); conditions: WGA-A647 binding, 635 nm fluorescence, higher = more signal;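 also: score merges 667 nm feature emission with signal to noise over triplicate slides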
[17] = biological target: Luciferin 4-monooxygenase (Photinus pyralis) (UniProt P08659); experiment: firefly luciferase enzyme inhibitors, primary screen, biochemical, luminescence, purified enzyme, 2006 set (AID 1141); conditions: SteadyGlo luminescence, 30 min, higher = more signal, called active from +8 up or from −8 down;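 also: cell-free assay with purified firefly luciferase at 100 ng per well in PBS; test concentration not given here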
Luciferin 4-monooxygenase (Photinus pyralis), sequence (P08659 whole entry, looked up): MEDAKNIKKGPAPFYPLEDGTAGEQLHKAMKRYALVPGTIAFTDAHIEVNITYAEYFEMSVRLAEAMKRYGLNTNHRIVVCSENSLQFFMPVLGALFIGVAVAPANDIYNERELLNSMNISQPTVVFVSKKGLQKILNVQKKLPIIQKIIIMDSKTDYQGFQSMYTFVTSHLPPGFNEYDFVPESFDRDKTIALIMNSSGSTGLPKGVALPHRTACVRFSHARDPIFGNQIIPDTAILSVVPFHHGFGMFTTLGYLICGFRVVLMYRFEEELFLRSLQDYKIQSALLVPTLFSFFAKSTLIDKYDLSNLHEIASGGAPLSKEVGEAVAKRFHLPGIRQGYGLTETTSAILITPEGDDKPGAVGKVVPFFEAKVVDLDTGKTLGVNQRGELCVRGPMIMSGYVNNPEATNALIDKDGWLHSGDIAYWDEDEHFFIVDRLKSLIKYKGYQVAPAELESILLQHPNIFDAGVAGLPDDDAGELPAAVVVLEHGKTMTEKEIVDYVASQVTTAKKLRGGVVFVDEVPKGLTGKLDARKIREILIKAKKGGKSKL

Concanavalin-A (Canavalia ensiformis), sequence (P02866 whole entry, looked up): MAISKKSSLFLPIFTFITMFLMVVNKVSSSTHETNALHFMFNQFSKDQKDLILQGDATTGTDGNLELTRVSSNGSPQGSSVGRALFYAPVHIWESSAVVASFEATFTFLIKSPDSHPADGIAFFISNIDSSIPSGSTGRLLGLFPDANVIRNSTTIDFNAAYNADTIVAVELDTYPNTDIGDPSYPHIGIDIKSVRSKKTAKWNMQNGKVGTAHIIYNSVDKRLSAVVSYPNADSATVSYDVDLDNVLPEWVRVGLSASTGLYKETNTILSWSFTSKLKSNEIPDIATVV
Fibroblast growth factor 2 (Homo sapiens), sequence (P09038 whole entry, looked up): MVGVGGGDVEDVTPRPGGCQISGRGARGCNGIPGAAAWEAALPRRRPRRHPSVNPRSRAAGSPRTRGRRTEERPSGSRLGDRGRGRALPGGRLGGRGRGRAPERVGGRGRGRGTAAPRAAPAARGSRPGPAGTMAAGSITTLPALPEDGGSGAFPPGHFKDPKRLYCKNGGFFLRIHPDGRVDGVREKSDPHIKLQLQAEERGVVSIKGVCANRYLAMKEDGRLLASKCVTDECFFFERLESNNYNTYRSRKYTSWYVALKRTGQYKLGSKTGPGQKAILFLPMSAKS
Follistatin (Homo sapiens), sequence (P19883 whole entry, looked up): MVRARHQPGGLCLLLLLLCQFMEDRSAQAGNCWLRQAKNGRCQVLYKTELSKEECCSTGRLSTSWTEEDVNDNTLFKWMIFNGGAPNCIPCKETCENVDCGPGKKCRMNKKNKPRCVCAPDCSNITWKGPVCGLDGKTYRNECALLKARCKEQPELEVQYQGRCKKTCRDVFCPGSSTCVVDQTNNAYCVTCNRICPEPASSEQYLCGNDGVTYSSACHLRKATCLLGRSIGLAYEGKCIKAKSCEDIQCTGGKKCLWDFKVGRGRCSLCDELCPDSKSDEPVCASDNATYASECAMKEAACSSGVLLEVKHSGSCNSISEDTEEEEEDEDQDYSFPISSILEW
Focal adhesion kinase 1 (Homo sapiens), sequence (Q05397 whole entry, looked up): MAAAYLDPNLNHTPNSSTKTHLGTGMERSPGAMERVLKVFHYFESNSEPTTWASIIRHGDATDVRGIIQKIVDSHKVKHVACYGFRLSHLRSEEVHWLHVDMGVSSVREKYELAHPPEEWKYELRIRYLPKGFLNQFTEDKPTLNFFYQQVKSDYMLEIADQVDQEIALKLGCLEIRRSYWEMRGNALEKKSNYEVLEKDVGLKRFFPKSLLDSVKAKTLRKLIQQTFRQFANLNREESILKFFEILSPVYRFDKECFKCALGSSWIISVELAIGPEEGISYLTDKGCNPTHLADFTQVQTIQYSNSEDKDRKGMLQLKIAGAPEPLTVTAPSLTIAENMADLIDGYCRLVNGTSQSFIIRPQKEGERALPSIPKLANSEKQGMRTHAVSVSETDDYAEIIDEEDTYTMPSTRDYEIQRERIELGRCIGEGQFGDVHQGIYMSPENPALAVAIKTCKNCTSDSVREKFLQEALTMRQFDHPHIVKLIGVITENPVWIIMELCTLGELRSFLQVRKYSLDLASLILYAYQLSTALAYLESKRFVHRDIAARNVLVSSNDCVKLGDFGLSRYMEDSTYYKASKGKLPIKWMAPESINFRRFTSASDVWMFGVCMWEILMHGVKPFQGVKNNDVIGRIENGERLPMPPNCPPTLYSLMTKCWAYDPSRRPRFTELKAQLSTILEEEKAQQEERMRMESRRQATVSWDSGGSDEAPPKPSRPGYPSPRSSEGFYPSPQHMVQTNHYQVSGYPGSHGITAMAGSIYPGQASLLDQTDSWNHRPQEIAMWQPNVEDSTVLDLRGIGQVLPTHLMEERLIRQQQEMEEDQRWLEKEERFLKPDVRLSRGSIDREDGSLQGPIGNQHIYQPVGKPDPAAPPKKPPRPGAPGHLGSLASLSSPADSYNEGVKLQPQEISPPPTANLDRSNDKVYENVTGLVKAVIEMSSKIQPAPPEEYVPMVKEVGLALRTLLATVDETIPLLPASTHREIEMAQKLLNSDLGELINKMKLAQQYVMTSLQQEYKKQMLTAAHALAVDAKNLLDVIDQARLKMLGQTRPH
Albumin (Bos taurus), sequence (P02769 whole entry, looked up): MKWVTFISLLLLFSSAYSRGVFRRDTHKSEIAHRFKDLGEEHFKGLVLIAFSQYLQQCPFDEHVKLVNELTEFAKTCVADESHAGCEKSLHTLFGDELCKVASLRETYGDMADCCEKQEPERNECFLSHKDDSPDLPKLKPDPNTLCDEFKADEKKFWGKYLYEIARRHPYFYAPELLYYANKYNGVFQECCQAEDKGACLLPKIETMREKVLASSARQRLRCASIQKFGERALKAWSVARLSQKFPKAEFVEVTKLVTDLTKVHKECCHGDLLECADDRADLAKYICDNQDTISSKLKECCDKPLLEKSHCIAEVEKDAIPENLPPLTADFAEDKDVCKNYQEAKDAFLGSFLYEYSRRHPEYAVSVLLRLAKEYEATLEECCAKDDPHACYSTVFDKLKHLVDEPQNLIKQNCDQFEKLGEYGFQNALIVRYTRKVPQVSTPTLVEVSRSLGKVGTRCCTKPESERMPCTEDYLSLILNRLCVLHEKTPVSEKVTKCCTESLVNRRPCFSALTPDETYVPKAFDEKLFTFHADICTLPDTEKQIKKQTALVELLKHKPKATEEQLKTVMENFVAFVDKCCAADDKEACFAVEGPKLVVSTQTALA

SMILES	composite z-score (Albumin (Bos taurus))	composite Z-score [1]	composite z-score [2]	composite z-score [3]	composite z-score [4]	composite z-score [5]	composite z-score [6]	composite z-score (Sam68 (KHDRBS1))	composite z-score [7]	composite z-score [8]	composite z-score [9]	composite z-score [10]	composite z-score [11]	composite z-score [12]	composite z-score [13]	composite z-score [14]	z-score [15]	composite z-score (Lefty1)	composite z-score [16]	z-score [17]
CN1C(=O)C2C=CC(C(O)c3ccccc3)N(N(c3ccccc3)c3ccccc3)C2C1=O (stereo not given)	0.273	0.22 (inactive)	0.215	0.105	0.763	0.321	1.34	-0.494	0.781	-0.529	1.95	-0.54	0.112	0.384	1.34	-0.0637	-0.516	0.03	0.489	1.07 (inactive)
C=CCNC(=O)[C@@H]1[C@H]2C(=O)O[C@H](c3ccccc3)[C@H](c3ccccc3)N2[C@H](c2ccccc2OCCO)[C@@]12C(=O)N(C(=O)OCCOC)c1ccccc12	0.236	0.318 (inactive)	0.492	-0.0878	0.395	0.938	0.594	1.31	0.66	1.16	0.439	1.2	-0.0723	0.979	1.39	1.49	0.432	1.29	0.478	-0.549 (inactive)
CCOC(=O)C1=C[C@@H](C(C)(C)C)N(S(=O)(=O)c2ccc(C)cc2)[C@H]1c1ccc(F)cc1	0.316	-0.171 (inactive)	0.169	-0.0254	0.287	1.61	0.397	1.29	0.16	0.819	0.416	1.21	-0.225	0.939	1.05	0.553	3.65	0.96	0.723	1.53 (inactive)
COC(=O)[C@@]1(Cc2ccc(OC)cc2)[C@H]2c3cc(C(=O)N(C)C)n(CCc4ccccn4)c3C[C@H]2CN1C(=O)c1ccccc1	0.928	-0.0712 (inactive)	1.28	0.689	0.461	1.06	0.272	0.221	-0.764	-0.138	0.429	0.815	0.933	-1.04	0.0679	-0.162	-0.267	-0.919	0.698	1.49 (inactive)
CCCCCCc1nc(-c2cc(C)c(OC)c(C)c2)cc2c1[Si](C(C)C)(C(C)C)OC2	-0.623	0.244 (inactive)	-0.0111	-0.113	0.0878	-0.241	-0.0553	0.363	0.119	0.208	-0.164	0.103	0.0497	-0.419	0.578	-0.143	-0.693	0.275	-0.239	1 (inactive)
